HEK293 tox = cytotoxicity counter-screen for GLP-1 receptor inverse agonists. HEK293 cAMP-luciferase reporter cells, luminescence, 24 h. Potency, µM (highest dose often 38.3 µM), without a hit: at the top dose activity change, negative = inhibition, most hits filed as inhibitors. 410,000 compounds, 0.13% hits;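 further: loss of luciferase light is scored as toxicity; potency means the concentration at half of the fitted maximal effect; on the % scale 0 is the no-effect control and ±100 the full control effect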
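Luminescence readout: signal drop marks cytotoxicity. Plated cells grew 12 h at 37 °C, 5% CO2, received 23 nL compound for 24 h, then got luciferase reagent, read after 12 min at RT.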
GLP1R ag = activates the human GLP-1 receptor | HEK293 GLP-1R CRE-luciferase, luminescence, 4-6 h; cells express a hypersensitive GLP-1R form | Potency, µM (titrated, usually from 45.6 µM), for the others: at the top dose activation, usual class: activators | 380,000 compounds, 0.007% hits; further: potency means the concentration at half of the fitted maximal effect; % of control where 0% means no effect
GLP-1R inv ag = GLP-1 receptor (human) inverse agonism; HEK293 GLP-1R CRE-luciferase, luminescence, 24 h; GLP-1R form is constitutively active; P43220; Potency, µM (top dose mostly 38.3 µM), inactives show top-dose activity change, negative = inhibition, actives largely listed as inhibitors; 410,000 compounds, 1.6% hits; further: potency means the concentration at half of the fitted maximal effect; on the % scale 0 is the no-effect control and ±100 the full control effect; nearly all actives have a fitted effect of over 55% in size
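Seeding at 200 cells/uL, 12 h culture, 24 hr compound treatment, then luciferase reagent and a luminescence read; cells are HEK293 stably expressing a constitutively active GLP-1R plus cAMP-responsive luciferase.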
D3 ag = agonists of human D3 dopamine receptor. max activation, %. AID 652048. 410,000 compounds, 0.58% hits. D3R DiscoveRx beta-arrestin cells, luminescence, 90 min. P35462; in the data active means max activation above about 30%; further: 0% is about no effect
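Agonist-mode cell screen: cells plated at 1500/well and incubated overnight at 37 °C, then exposed to library compounds for 90 min at 37 °C. Detection reagent was added for 30–60 min at room temperature, and luminescence was read.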
DRD3 antagonist = antagonists of human D3 dopamine receptor | P35462 | D3R cells, DiscoveRx beta-arrestin luminescence, antagonist mode; hits give low values | max response, negative = inhibition, % | 360,000 compounds, 2.5% hits | AID 652054; in the data active means max response below about -50%; inconclusive means no clear call, values can overlap the other calls; further: on the % scale 0 is the no-effect control and ±100 the full control effect
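Cells plated overnight at 1500 cells/well, then exposed to library compounds with dopamine controls for 90 minutes at 37 degrees C. DiscoveRx reagent added for 30–60 minutes at room temperature; luminescence read, quantitative HTS format.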
ClpP mod = qHTS Assay for Activators of ClpP; 340,000 compounds, 1.9% hits; Potency, µM (highest dose often 57.5 µM), for inactives: at the top dose activity change, negative = active; ATP-dependent Clp protease proteolytic subunit (Bacillus subtilis (strain 168)), P80244; AID 651965, 2013; purified B. subtilis ClpP, FRET peptide cleavage, 20 min; active means well fitted falling curve with a large enough effect; inconclusive means small, poorly fitted or top-dose-only effect; inactive means no such curve, though single readings can be large or run the other way; further: potency means the concentration at half of the fitted maximal effect; the source files actives as falling curves though it sought activators and does not explain the sign; nearly all actives have a fitted effect of over 65% in size
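ClpP 10 microg/mL final, pH 8 Tris/KCl buffer with BSA, glycerol, Tween-20; compound pinned in; FRET-FV substrate; RT 20 min; Ex320/Em430; ΔFRET vs ADEP 5.8 microM, DMSO, no enzyme.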
* marks the source's active call; other numbers are inactive results; ? = inconclusive; nt = no result shown; ! = not active in a repeat. A selection: hits, their analogues and other compounds. The true share with any hit is near 5.7%. Unless noted, the call rests on the fitted dose curve; in most records, active means well fitted curve in the direction sought with a large enough effect; inconclusive means small, poorly fitted or top-dose-only effect, or another doubt; inactive means no such curve, though single readings can be large; an effect the other way counts as inactive or inconclusive.

SMILES	HEK293 tox	GLP1R ag	GLP-1R inv ag	D3 ag	DRD3 antagonist	ClpP mod
Clc1ccc(-c2csc(Nc3ccccc3)[n+]2Cc2ccco2)c(Cl)c1	6.2%	-5.3%	2.82µM*	1.4	41.0	-0.5%
CC(C)(CO)Nc1nc(Cl)nc(NC2CCCCC2)n1	9.9%	15.5%	17.4%	34.2*	-20.9	1.4%
CCc1ccc2[nH]c(=O)c(CN(CCN(C)C)C(=O)Nc3ccccc3)cc2c1	-23.8%	3.3%	8.91µM*	-2.9	0.0	-9.3%
CCN1CCN(C(=O)C2CCN(C(=O)c3cc4sccc4n3CC)CC2)CC1	-1.1%	3.1%	-17.4%	-6.6	0.0	1.0%
O=C1C(=C(c2ccccc2)c2ccccc2)Nc2ccccc21	?	1.5%	3.16µM*	-5.1	-14.3	3.3%
CC1CCN(CC(O)COc2ccc(-c3ccccc3)cc2)CC1 (centres undefined)	-24.5%	-2.5%	?	-16.0	-72.6*	1.1%
O=C1NC2(CCCCC2)NN1c1ccccc1	0.9%	-0.7%	?	-6.1	11.2	-3.3%
O=C(c1c[nH]c2ccc(S(=O)(=O)N3CCC4(CC3)OCCO4)cc2c1=O)N1CCOCC1	-14.6%	-3.7%	1.4%	5.0	0.5	15.8µM*
OC(COc1ccc(Cl)c2ccccc12)CN1CCN(c2ccccn2)CC1 (centres undefined)	-5.0%	0.0%	10µM*	72.3*	5.4	-21.9%
Cc1cccc(NC(=S)NCC(c2ccccc2)N(C)C)c1 (centres undefined)	-9.8%	8.9%	-27.9%	-18.7	?	1.6%
CC1(c2ccc(O)cc2)NC(=O)N(c2ccccc2)N1 (centres undefined)	-9.0%	3.3%	3.16µM*	-4.8	1.0	nt
Cc1nn(S(=O)(=O)c2ccccc2)c(C)c1Sc1ccc([N+](=O)[O-])cc1	4.6%	19.8%	4.6%	-0.7	-80.1*	-0.3%
Nc1nc(OCc2ccccc2)c2[nH]cnc2n1	-20.2%	9.8%	-3.5%	-95.5	-120.6*	-2.3%
O=C1[C@H]2[C@@H](/C=C/c3ccccc3)N3C(=O)CN(CCO)C(=O)[C@@]3(Cc3ccccc3)[C@H]2C(=O)N1c1ccccc1	3.2%	5.3%	10.3%	-39.6	-1.4	-4.3%
C=CCc1c(C)nc(C)nc1N/N=C/c1ccccc1O	?	-4.0%	?	-21.0	-113.5*	-2.5%
N#C/C(=C\c1ccc(OC(=O)c2cccs2)cc1)c1nc2ccccc2[nH]1	-25.2%	2.0%	7.2%	-4.3	-11.0	28.2µM*
COc1ccc(C)cc1NC(=O)COC(C)=O	8.1%	-8.2%	1.1%	1.2	6.2	-8.5%
Cc1cc2c(cc1S(=O)(=O)N(C)CC(=O)Nc1ccc(C#N)cc1)OCC(=O)N2	-6.9%	nt	-2.6%	9.4	nt	0.0%
COCCN(CCOC)c1ncnc2c1c(-c1ccccc1)cn2-c1ccc(C)c(Cl)c1	-5.1%	nt	?	8.1	nt	28.2µM*
COC(=O)CC1Oc2ccc(F)cc2-n2cc(-c3ccc(Cl)cc3)nc21 (centres undefined)	0.9%	1.9%	13.0%	-15.8	nt	-25.8%
CN(CC(=O)Nc1cccc(S(=O)(=O)N2CCCC2)c1)Cc1ccccc1	1.5%	12.9%	?	-0.9	-22.9	25.1µM*
COc1cc2c(cc1OC)CN(CC(O)c1ccccc1)CC2 (centres undefined)	174.8%	14.3%	10.4%	-7.6	-22.3	nt
Cc1cccc(C(=O)NCc2ccc(S(N)(=O)=O)cc2)c1[N+](=O)[O-]	3.7%	-1.0%	7.0%	-0.7	-0.3	28.2µM*
CC(C)Cn1c(-c2ccc(Br)cc2)c[nH]c1=S	?	15.2%	10µM*	-30.9	0.0	nt
Cc1ccc(-c2nnn(CC(=O)N(Cc3ccccc3)C(C(=O)NC(C)(C)C)c3ccncc3)n2)o1 (centres undefined)	-8.2%	-1.1%	3.2%	-2.5	14.5	-2.0%
SMILES	HEK293 tox	GLP1R ag	GLP-1R inv ag	D3 ag	DRD3 antagonist	ClpP mod
Cn1c(C(O)c2ccc(Cl)cc2)nc(Cl)c1Cl (centres undefined)	3.4%	-16.7%	11.2µM*	0.2	2.2	-0.8%
O=C1C2CCCCC2C(=O)N1c1ccc(S(=O)(=O)Nc2ncccn2)cc1 (centres undefined)	0.3%	-2.8%	9.5%	-2.9	-1.4	15.8µM*
CC1Oc2cc3oc4c(O)c5c(cc4c(=O)c3c(O)c2C1(C)C)C=CC(C)(C)O5 (centres undefined)	-2.6%	-1.5%	?	44.4*	42.4	0.7%
CCN(CC)S(=O)(=O)c1nnc(NC(=O)COc2cccc(C)c2)s1	3.3%	nt	8.6%	-6.6	nt	-2.3%
Cc1nn(-c2ccc3nncn3n2)c(C)c1CCC(=O)Nc1ccc(OC(F)(F)F)cc1	-6.2%	nt	3.2%	-4.4	nt	0.3%
CCOC(=O)c1cnc(-n2nc(C)cc2C)nc1NC1CCCCC1	1µM*	0.2%	1.26µM*	0.8	?	-1.2%
Cc1cc(C)c2nccc(/C=C/c3ccc(N(C)C)cc3)c2c1	nt	nt	nt	nt	nt	1.6%
CCCS(=O)(=O)N1CCN(C(=O)COc2ccccc2)CC1	0.9%	-6.9%	0.0%	34.1*	-19.9	-2.2%
CCN(CC)CCn1c(NCc2nc3ccccc3n2Cc2ccccc2)nc2ccccc21	?	-2.3%	?	-33.9	-55.2*	0.6%
OC1CC2CCC(C1)N2CCCN1c2ccccc2Sc2ccc(Cl)cc21 (centres undefined)	0.0%	8.7%	2.82µM*	-15.8	-101.8*	nt
CC(=O)N1CCCC1c1nc2ccccc2n1Cc1ccccc1F (centres undefined)	-2.6%	nt	8.6%	7.1	nt	-2.0%
COc1ccccc1N1CCN(C(=O)CN2C(=O)C3CCCCC3C2=O)CC1 (centres undefined)	7.3%	8.0%	6.2%	0.1	-16.3	1.6%
N#Cc1cccc(NC(=O)C2CCN(S(=O)(=O)c3ccc4[nH]c(=O)ccc4c3)CC2)c1	5.8%	-5.9%	9.6%	2.6	nt	-12.0%
COc1ccccc1N1CCN(CC(O)COc2ccc(C)cc2C(C)(C)C)CC1 (centres undefined)	4.6%	nt	?	-10.4	nt	0.9%
COc1ccc(CN2CCN(c3ncccn3)CC2)c(C)c1C	2.6%	-1.8%	?	71.3*	-20.0	-4.0%
CC1CCN(S(=O)(=O)c2ccc3c(c2)c(=O)c(C(=O)NCc2ccc(Cl)cc2)cn3C)CC1	12.4%	nt	-0.3%	-21.8	nt	-3.4%
COc1cccc2c1C(=O)c1c(O)c3c(c(O)c1C2=O)C[C@@](O)(C(=O)CO)C[C@@H]3O[C@H]1C[C@H](N)[C@H](O)[C@H](C)O1	?	-10.3%	?	-6.7	-14.6	-0.2%
O=C(O)/C(=C\c1ccc(Cl)c([N+](=O)[O-])c1)c1ccc(S(=O)(=O)N2CCCC2)s1	14.9%	-3.8%	2.2%	2.5	-5.3	-0.8%
COc1ccc(-c2cc(C(=O)N/N=C/c3cc(OC)c(OC)cc3OC)c3ccccc3n2)cc1	-10.3%	-2.3%	4.1%	10.4	20.5	-6.6%
O=C(Nc1ccccc1Sc1ccccc1)c1cnn2c1NC(=C1CC1)C=C2C(F)(F)F	nt	nt	nt	nt	nt	-0.8%
